# Over roughly 9,900 sequences, “r (bound/input frequency ratio)” has its median near 0.7; the highest 2% begin near 6.5. The sample holds the highest values, similar sequences and a random draw of the others, so the mix is not that of the screen.
# B1: ENSMUSG00000022095.268|Fam160b2 (ssRNA)
# RNA: GGGAGUUCUACAGUCCGACGAUCGCUUCGAUAUCCGCAUGCUAAGAGAGAGAGAGAGAGCGAGCUAUGAAUGAAUGUGAGUGUGUGUGUGUGUGUGUGUGAGAGAGAGAGAGAGAGAGAGAGAGCUGUGAGUACACAUGGGUGCUGGUGUGGGACAGGAGCAGAUCUUGGUGGAGUGGGUCUACACUUGAGAUUUGUACUCGUUUGAGAGGCUGGGCAAUACUCAAUGCACUUUGGCAUUUGCAUGGUGUCUUCACAACAGCACAGCAAUAAACAUUGUGAUUGUGUGGACAUGCUGACUCUCCUCUUGCGGUCGCACUAGUGUGGAAUUCUCGGGUGUCAAGG
# B2: ENSMUSG00000022095.266|Fam160b2|1:10;49:69;116:120;252:257 (ssRNA)
# RNA: GGGAGUUCUACAGUCCGACGAUCGCUUCGAUAUCCGCAUGCUAACACACACACAGAGAGAGAGAGAGAGAGCGAGCUAUGAAUGAAUGUGACACACACACACACACACACACAGAGAGAGAGAGAGAGAGAGAGAGCUGUGAGUACACAUGGGUGCUGCACACGGACAGGAGCAGAUCUUGGUGGAGUGGGUCUACACUUGAGAUUUGUACUCGUUUGAGAGGCUGGGCAAUACUCAAUGCACUUUGGCAUUUGCAUGGUGUCUUCACAACAGCACAGCAAUAAACAUUGUGAUACACACGACCUCUUGCGGUCGCACUAGUGUGGAAUUCUCGGGUGUCAAGG
# B3: ENSMUSG00000022095.268|Fam160b2|37:57;104:108;240:245 (ssRNA)
# RNA: GGGAGUUCUACAGUCCGACGAUCGCUUCGAUAUCCGCAUGCUAAGAGAGAGAGAGAGAGCGAGCUAUGAAUGAAUGUGACACACACACACACACACACACAGAGAGAGAGAGAGAGAGAGAGAGCUGUGAGUACACAUGGGUGCUGCACACGGACAGGAGCAGAUCUUGGUGGAGUGGGUCUACACUUGAGAUUUGUACUCGUUUGAGAGGCUGGGCAAUACUCAAUGCACUUUGGCAUUUGCAUGGUGUCUUCACAACAGCACAGCAAUAAACAUUGUGAUACACACGACAUGCUGACUCUCCUCUUGCGGUCGCACUAGUGUGGAAUUCUCGGGUGUCAAGG
# B4: ENSMUSG00000022095.272|Fam160b2 (ssRNA)
# RNA: GGGAGUUCUACAGUCCGACGAUCGCUUCGAUAUCCGCAUGCUAGAAUGAAUGUGAGUGUGUGUGUGUGUGUGUGUGAGAGAGAGAGAGAGAGAGAGAGAGCUGUGAGUACACAUGGGUGCUGGUGUGGGACAGGAGCAGAUCUUGGUGGAGUGGGUCUACACUUGAGAUUUGUACUCGUUUGAGAGGCUGGGCAAUACUCAAUGCACUUUGGCAUUUGCAUGGUGUCUUCACAACAGCACAGCAAUAAACAUUGUGAUUGUGUGGACAUGCUGACUCUCCCCAGUCUGCUUUUCUUUUCCCCACUCUUGCGGUCGCACUAGUGUGGAAUUCUCGGGUGUCAAGG
# B5: ENSMUSG00000022095.270|Fam160b2|25:45;92:96;228:233 (ssRNA)
# RNA: GGGAGUUCUACAGUCCGACGAUCGCUUCGAUAUCCGCAUGCUAAGAGCGAGCUAUGAAUGAAUGUGACACACACACACACACACACACAGAGAGAGAGAGAGAGAGAGAGAGCUGUGAGUACACAUGGGUGCUGCACACGGACAGGAGCAGAUCUUGGUGGAGUGGGUCUACACUUGAGAUUUGUACUCGUUUGAGAGGCUGGGCAAUACUCAAUGCACUUUGGCAUUUGCAUGGUGUCUUCACAACAGCACAGCAAUAAACAUUGUGAUACACACGACAUGCUGACUCUCCCCAGUCUGCUUCUCUUGCGGUCGCACUAGUGUGGAAUUCUCGGGUGUCAAGG
# B6: ENSMUSG00000022095.271|Fam160b2|19:39;86:90;222:227 (ssRNA)
# RNA: GGGAGUUCUACAGUCCGACGAUCGCUUCGAUAUCCGCAUGCUAAGCUAUGAAUGAAUGUGACACACACACACACACACACACAGAGAGAGAGAGAGAGAGAGAGAGCUGUGAGUACACAUGGGUGCUGCACACGGACAGGAGCAGAUCUUGGUGGAGUGGGUCUACACUUGAGAUUUGUACUCGUUUGAGAGGCUGGGCAAUACUCAAUGCACUUUGGCAUUUGCAUGGUGUCUUCACAACAGCACAGCAAUAAACAUUGUGAUACACACGACAUGCUGACUCUCCCCAGUCUGCUUUUCUUUCUCUUGCGGUCGCACUAGUGUGGAAUUCUCGGGUGUCAAGG
# B7: ENSMUSG00000022095.271|Fam160b2 (ssRNA)
# RNA: GGGAGUUCUACAGUCCGACGAUCGCUUCGAUAUCCGCAUGCUAAGCUAUGAAUGAAUGUGAGUGUGUGUGUGUGUGUGUGUGAGAGAGAGAGAGAGAGAGAGAGAGCUGUGAGUACACAUGGGUGCUGGUGUGGGACAGGAGCAGAUCUUGGUGGAGUGGGUCUACACUUGAGAUUUGUACUCGUUUGAGAGGCUGGGCAAUACUCAAUGCACUUUGGCAUUUGCAUGGUGUCUUCACAACAGCACAGCAAUAAACAUUGUGAUUGUGUGGACAUGCUGACUCUCCCCAGUCUGCUUUUCUUUCUCUUGCGGUCGCACUAGUGUGGAAUUCUCGGGUGUCAAGG
# B8: ENSMUSG00000022095.273|Fam160b2 (ssRNA)
# RNA: GGGAGUUCUACAGUCCGACGAUCGCUUCGAUAUCCGCAUGCUAAUGUGAGUGUGUGUGUGUGUGUGUGUGAGAGAGAGAGAGAGAGAGAGAGAGCUGUGAGUACACAUGGGUGCUGGUGUGGGACAGGAGCAGAUCUUGGUGGAGUGGGUCUACACUUGAGAUUUGUACUCGUUUGAGAGGCUGGGCAAUACUCAAUGCACUUUGGCAUUUGCAUGGUGUCUUCACAACAGCACAGCAAUAAACAUUGUGAUUGUGUGGACAUGCUGACUCUCCCCAGUCUGCUUUUCUUUUCCCCAAGCUUUCUCUUGCGGUCGCACUAGUGUGGAAUUCUCGGGUGUCAAGG
# B9: ENSMUSG00000022095.269|Fam160b2 (ssRNA)
# RNA: GGGAGUUCUACAGUCCGACGAUCGCUUCGAUAUCCGCAUGCUAAGAGAGAGAGCGAGCUAUGAAUGAAUGUGAGUGUGUGUGUGUGUGUGUGUGAGAGAGAGAGAGAGAGAGAGAGAGCUGUGAGUACACAUGGGUGCUGGUGUGGGACAGGAGCAGAUCUUGGUGGAGUGGGUCUACACUUGAGAUUUGUACUCGUUUGAGAGGCUGGGCAAUACUCAAUGCACUUUGGCAUUUGCAUGGUGUCUUCACAACAGCACAGCAAUAAACAUUGUGAUUGUGUGGACAUGCUGACUCUCCCCAGUCUCUUGCGGUCGCACUAGUGUGGAAUUCUCGGGUGUCAAGG
# B10: ENSMUSG00000022095.272|Fam160b2|13:33;80:84;216:221 (ssRNA)
# RNA: GGGAGUUCUACAGUCCGACGAUCGCUUCGAUAUCCGCAUGCUAGAAUGAAUGUGACACACACACACACACACACACAGAGAGAGAGAGAGAGAGAGAGAGCUGUGAGUACACAUGGGUGCUGCACACGGACAGGAGCAGAUCUUGGUGGAGUGGGUCUACACUUGAGAUUUGUACUCGUUUGAGAGGCUGGGCAAUACUCAAUGCACUUUGGCAUUUGCAUGGUGUCUUCACAACAGCACAGCAAUAAACAUUGUGAUACACACGACAUGCUGACUCUCCCCAGUCUGCUUUUCUUUUCCCCACUCUUGCGGUCGCACUAGUGUGGAAUUCUCGGGUGUCAAGG
# Target: TDP-43 (Homo sapiens, UniProt Q13148 1-414)
# Test: RNA Bind-n-Seq with designed 260-mer pool; 25 mM Tris-HCl, 150 mM KCl, 3 mM MgCl2, BSA (printed 500 mg/mL), 20 units/mL SUPERase IN; pH not stated; 500 nM RNA pool, 1 h, 4 C; TDP-43 5, 50, 500 nM; high values mean tight binding
# Settings: protein: recombinant; tags: SBP (GST cleaved off with PreScission; pGEX-GST-SBP)
# Procedure, shortened: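 Duplicate measurements used two independent batches of recombinant SBP-tagged TDP-43, which was captured on streptavidin beads at 5, 50 or 500 nM. The beads were incubated with 500 nM of an in vitro-transcribed 260-nt 3′ UTR oligo pool for 1 h at 4 °C in 25 mM Tris-HCl, 150 mM KCl, 3 mM MgCl2, BSA and SUPERase IN. After washing, biotin elution, reverse transcription, PCR amplification and sequencing, binding was expressed as R: each oligo's normalized read abundance in the bound sample over its abundance in input.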
# Chain of TDP-43 (Q13148 whole entry): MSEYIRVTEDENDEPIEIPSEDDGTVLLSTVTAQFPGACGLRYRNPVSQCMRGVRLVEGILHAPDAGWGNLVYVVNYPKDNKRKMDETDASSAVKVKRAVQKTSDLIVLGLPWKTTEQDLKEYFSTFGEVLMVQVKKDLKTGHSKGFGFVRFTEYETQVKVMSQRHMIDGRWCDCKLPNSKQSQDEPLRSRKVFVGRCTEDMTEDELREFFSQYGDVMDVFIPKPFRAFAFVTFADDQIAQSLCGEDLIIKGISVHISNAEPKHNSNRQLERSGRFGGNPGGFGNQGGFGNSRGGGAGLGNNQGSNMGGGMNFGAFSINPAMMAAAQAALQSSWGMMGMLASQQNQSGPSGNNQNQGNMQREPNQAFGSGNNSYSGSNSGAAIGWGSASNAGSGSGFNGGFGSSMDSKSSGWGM
row,Binder,binding signal
1,B1,6.67 R (bound/input frequency ratio)
2,B2,4.83 R (bound/input frequency ratio)
3,B3,6.08 R (bound/input frequency ratio)
4,B4,5.79 R (bound/input frequency ratio)
5,B5,4.7 R (bound/input frequency ratio)
6,B6,4.21 R (bound/input frequency ratio)
7,B7,7.64 R (bound/input frequency ratio)
8,B8,5.83 R (bound/input frequency ratio)
9,B9,7.25 R (bound/input frequency ratio)
10,B10,4.46 R (bound/input frequency ratio)

# Source: article PMC12864922, “TDP-43 directly inhibits mRNA accumulation in neurites through modulation of mRNA stability”
